From PubChem BioAssay
Active and inactive are the calls of the source.

Columns and labels:
[1] = binders of probe aFSTL3 on microarray, primary screen, stem cell growth factor project, biochemical, small-molecule microarray, fluorescence 635/667 (AID 1064); details: higher = more signal;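 also: measures binding of the biotinylated anti-FSTL3 antibody to printed compounds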
[2] = binders from COS7 lysate, DM2A8 probe, primary screen, torsin A project, cell lysate, small-molecule microarray, fluorescence 635/667 (AID 1065); details: higher = more signal, COS7 lysate expressing mutant human TOR1A
[3] = binders of probe aFGF2 on microarray, primary screen, stem cell growth factor project, biochemical, small-molecule microarray, fluorescence 635/667 (AID 1067); details: higher = more signal;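 also: measures binding of biotinylated aFGF2 protein to printed compounds on slides; z-score merges feature fluorescence and signal-to-noise across triplicate slides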
[4] = binders of probe aFGF10 on microarray, primary screen, stem cell growth factor project, biochemical, small-molecule microarray, fluorescence 635/667 (AID 1071); details: higher = more signal;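 also: score merges 667 nm spot intensity and signal to noise from triplicate slides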
[5] = molecular target: Neurogenic locus notch homolog protein 2 (Homo sapiens) (UniProt Q04721); test: Notch2 binders on small-molecule microarrays, primary screen, biochemical, small-molecule microarray, 635 nm fluorescence, stem cell growth factors (AID 1073); details: Notch2 binding, higher = more signal
Chain of Neurogenic locus notch homolog protein 2 (Homo sapiens) (Q04721 whole entry, looked up, canonical isoform): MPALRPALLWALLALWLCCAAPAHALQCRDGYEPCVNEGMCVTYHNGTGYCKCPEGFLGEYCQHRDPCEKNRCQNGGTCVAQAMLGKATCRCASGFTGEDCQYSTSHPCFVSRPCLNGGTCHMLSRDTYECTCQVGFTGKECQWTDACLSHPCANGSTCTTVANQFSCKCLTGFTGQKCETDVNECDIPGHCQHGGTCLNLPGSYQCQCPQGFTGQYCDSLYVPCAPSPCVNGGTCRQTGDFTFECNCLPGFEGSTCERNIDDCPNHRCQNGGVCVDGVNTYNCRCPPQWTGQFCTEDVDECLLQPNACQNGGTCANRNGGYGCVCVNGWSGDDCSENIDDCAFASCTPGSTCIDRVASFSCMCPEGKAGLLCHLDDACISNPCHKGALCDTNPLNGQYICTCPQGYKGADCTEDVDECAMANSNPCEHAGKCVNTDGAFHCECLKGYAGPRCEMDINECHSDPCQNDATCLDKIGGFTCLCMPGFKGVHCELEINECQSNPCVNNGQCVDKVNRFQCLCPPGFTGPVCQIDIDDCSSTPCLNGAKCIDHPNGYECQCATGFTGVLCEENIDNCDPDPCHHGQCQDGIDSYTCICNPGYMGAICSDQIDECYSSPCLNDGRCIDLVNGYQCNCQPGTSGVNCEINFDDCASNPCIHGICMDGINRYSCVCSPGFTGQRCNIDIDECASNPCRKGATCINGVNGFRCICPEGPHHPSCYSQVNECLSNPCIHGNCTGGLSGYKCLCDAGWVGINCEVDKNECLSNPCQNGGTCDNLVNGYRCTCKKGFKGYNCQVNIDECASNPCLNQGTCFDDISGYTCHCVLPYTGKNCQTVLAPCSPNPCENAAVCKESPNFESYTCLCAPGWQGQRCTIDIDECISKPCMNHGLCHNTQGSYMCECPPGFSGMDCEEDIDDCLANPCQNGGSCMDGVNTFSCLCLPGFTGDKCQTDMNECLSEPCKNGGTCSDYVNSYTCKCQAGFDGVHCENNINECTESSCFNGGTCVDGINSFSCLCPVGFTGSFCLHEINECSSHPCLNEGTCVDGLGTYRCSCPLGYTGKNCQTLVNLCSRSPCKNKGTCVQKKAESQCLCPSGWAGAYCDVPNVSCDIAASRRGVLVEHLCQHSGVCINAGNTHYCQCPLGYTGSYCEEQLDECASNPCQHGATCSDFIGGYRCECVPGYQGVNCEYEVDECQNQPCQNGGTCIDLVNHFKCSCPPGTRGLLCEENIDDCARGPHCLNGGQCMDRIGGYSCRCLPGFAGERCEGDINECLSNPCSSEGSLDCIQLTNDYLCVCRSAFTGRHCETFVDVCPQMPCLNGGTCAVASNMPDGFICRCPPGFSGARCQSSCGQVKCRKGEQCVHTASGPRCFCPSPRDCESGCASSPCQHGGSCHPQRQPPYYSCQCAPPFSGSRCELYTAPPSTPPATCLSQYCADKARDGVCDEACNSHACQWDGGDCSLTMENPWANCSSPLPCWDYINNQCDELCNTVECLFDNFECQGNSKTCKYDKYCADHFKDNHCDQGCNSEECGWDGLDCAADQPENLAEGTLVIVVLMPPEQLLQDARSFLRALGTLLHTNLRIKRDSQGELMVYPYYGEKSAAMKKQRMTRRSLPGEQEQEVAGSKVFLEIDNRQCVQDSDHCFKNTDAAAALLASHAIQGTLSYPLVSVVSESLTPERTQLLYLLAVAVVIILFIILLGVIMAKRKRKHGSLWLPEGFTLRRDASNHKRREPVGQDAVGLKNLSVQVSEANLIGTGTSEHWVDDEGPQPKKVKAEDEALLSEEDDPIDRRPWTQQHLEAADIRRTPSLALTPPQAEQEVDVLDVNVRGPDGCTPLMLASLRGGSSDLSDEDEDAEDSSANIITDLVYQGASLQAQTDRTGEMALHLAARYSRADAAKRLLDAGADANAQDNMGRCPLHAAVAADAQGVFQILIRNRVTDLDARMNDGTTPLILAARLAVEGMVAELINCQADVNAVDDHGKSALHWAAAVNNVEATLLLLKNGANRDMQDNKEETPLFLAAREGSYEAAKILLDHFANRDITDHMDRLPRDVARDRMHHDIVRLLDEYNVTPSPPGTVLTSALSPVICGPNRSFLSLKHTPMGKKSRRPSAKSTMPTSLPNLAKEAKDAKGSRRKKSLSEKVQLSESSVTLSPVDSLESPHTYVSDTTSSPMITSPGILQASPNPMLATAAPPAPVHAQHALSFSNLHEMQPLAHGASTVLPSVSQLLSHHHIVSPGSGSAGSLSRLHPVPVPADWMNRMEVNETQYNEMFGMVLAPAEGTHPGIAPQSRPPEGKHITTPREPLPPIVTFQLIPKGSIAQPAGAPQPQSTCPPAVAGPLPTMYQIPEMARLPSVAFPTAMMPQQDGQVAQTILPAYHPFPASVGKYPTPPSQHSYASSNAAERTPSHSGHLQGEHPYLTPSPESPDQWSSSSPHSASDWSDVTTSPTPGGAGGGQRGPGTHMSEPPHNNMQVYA

[6] = molecular target: Pro-neuregulin-1, membrane-bound isoform (Homo sapiens) (UniProt Q02297); test: NRG1 binders on small-molecule microarrays, primary screen, psychiatric disease protein project, biochemical, small-molecule microarray, fluorescence 635/667 (AID 1075); details: NRG1 binding, 635 nm fluorescence, higher = more signal;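 also: score combines 667 nm spot fluorescence with signal to noise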
Chain of Pro-neuregulin-1, membrane-bound isoform (Homo sapiens) (Q02297 whole entry, looked up, the tested form may be a part, canonical isoform): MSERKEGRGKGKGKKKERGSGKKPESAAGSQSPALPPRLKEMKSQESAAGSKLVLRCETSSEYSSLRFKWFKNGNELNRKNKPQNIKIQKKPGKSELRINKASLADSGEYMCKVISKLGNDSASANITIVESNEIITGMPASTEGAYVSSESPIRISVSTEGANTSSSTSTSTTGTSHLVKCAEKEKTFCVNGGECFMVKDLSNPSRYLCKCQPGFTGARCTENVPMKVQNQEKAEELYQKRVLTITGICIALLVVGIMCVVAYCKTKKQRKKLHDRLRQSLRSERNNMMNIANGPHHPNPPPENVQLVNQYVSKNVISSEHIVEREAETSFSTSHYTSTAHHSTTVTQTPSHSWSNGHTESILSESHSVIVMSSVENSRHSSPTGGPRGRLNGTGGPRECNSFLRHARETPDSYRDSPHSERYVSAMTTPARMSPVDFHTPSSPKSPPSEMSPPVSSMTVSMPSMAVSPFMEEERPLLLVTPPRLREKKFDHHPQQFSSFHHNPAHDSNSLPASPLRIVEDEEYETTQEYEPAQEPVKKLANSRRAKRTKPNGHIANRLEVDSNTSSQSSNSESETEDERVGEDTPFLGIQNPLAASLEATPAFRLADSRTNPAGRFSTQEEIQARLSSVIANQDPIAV

[7] = tested on: Neuregulin-1 EGF-like domain; test: binders of neuregulin-1 EGF-like domain, primary screen, biochemical, small-molecule microarray, 635 nm fluorescence (AID 1081); details: small-molecule microarray binding, higher = more signal;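 also: binding of the protein to compounds printed on small-molecule microarray slides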
[8] = FRG1 promoter luciferase signal modulators, primary screen, FRG1 inhibition for FSHD, cell-based, C2C12 myotubes, firefly/Renilla luciferase, luminescence (AID 1084); details: higher = more signal, called active from +8 up or from −8 down
[9] = binders of probe aFST on microarray, primary screen, stem cell growth factor project, biochemical, small-molecule microarray, fluorescence 635/667 (AID 1086); details: higher = more signal;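 also: score merges 667 nm fluorescence with signal-to-noise of each printed compound spot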
[10] = binders of probe aHhip on microarray, primary screen, stem cell growth factor project, biochemical, small-molecule microarray, fluorescence 635/667 (AID 1087); details: higher = more signal;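 also: score merges spot fluorescence at 667nm with spot signal to noise ratio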

## COc1ccc(CCNC(=O)[C@@]2(Sc3ccc(C)cc3)CC(=O)N(C3CCCCC3)[C@@H]2c2ccc(CO)cc2I)cc1
[1]
  composite z-score: -0.113
[2]
  composite z-score: 0.567
[3]
  composite z-score: 0.0561
[4]
  composite z-score: 0.773
[5]
  composite z-score: 1.23
[6]
  composite z-score: 1.29
[7]
  composite z-score: 1.02
[8]
  z-score: -1.57 (inactive)
[9]
  composite z-score: 0.306
[10]
  composite z-score: -0.0237

## O=C(NCc1ccccc1)[C@@H]1c2ccccc2C(=O)N(CC23CC4CC(CC(C4)C2)C3)[C@H]1c1ccc(CO)cc1
[1]
  composite z-score: -0.906
[2]
  composite z-score: 0.0469
[3]
  composite z-score: -0.0494
[4]
  composite z-score: 0.484
[5]
  composite z-score: 1.01
[6]
  composite z-score: 1.45
[7]
  composite z-score: 1.2
[8]
  z-score: -3.34 (inactive)
[9]
  composite z-score: 0.193
[10]
  composite z-score: -0.0994

## CN(C)CCCNC(=O)[C@@]1(c2ccc([N+](=O)[O-])cc2)CC(=O)N(C2CCCCC2)[C@@H]1c1ccc(CO)cc1
[1]
  composite z-score: 0.4
[2]
  composite z-score: 0.595
[3]
  composite z-score: -0.0717
[4]
  composite z-score: -0.466
[5]
  composite z-score: -0.513
[6]
  composite z-score: 1.52
[7]
  composite z-score: 0.692
[8]
  z-score: -0.767 (inactive)
[9]
  composite z-score: -0.114
[10]
  composite z-score: 0.0373

## O=C(NCC(F)(F)F)[C@@H]1c2ccccc2C(=O)N(C2CCCCC2)[C@H]1c1ccc(CO)cc1
[1]
  composite z-score: -0.176
[2]
  composite z-score: -0.527
[3]
  composite z-score: -0.116
[4]
  composite z-score: 0.0931
[5]
  composite z-score: 0.154
[6]
  composite z-score: 1.61
[7]
  composite z-score: 0.611
[8]
  z-score: -1.46 (inactive)
[9]
  composite z-score: 0.249
[10]
  composite z-score: 0.0505

## C=CCOC(=O)[C@H]1[C@@H]2C(=O)O[C@@H](c3ccccc3)[C@@H](c3ccccc3)N2[C@@H](c2ccc(OCCOC(=O)[C@H]3C[C@H]4C(=O)N[C@@H](CC(C)C)C(=O)N4[C@H]3c3ccc(O)cc3)cc2)[C@]12C(=O)Nc1ccc(I)cc12
[1]
  composite z-score: -0.921
[2]
  composite z-score: 1.1
[3]
  composite z-score: -0.0355
[4]
  composite z-score: 0.69
[5]
  composite z-score: 0.82
[6]
  composite z-score: 0.731
[7]
  composite z-score: 1.34
[8]
  z-score: 1.11 (inactive)
[9]
  composite z-score: -0.742
[10]
  composite z-score: -0.263

## C=CCN1C(=O)[C@]2(O[C@H](CCO)[C@@H]([Si](C)(C)c3ccc(OC)cc3)[C@@H]2C)c2cc(N3CCCCC3=O)ccc21
[1]
  composite z-score: -0.5
[2]
  composite z-score: 0.897
[3]
  composite z-score: -0.0291
[4]
  composite z-score: 0.428
[5]
  composite z-score: 1.15
[6]
  composite z-score: 1.42
[7]
  composite z-score: 1.24
[8]
  z-score: -3.81 (inactive)
[9]
  composite z-score: 0.645
[10]
  composite z-score: -0.13

## CN(C)C(=O)[C@]1(Cc2ccccc2CN=[N+]=[N-])N=C(c2ccc(OCCCO)cc2)O[C@@H]1c1ccccc1CN=[N+]=[N-]
[1]
  composite z-score: -0.0551
[2]
  composite z-score: 1.26
[3]
  composite z-score: 0.0858
[4]
  composite z-score: 1.18
[5]
  composite z-score: 1.43
[6]
  composite z-score: 0.559
[7]
  composite z-score: 1.27
[8]
  z-score: -1.45 (inactive)
[9]
  composite z-score: 1.64
[10]
  composite z-score: -0.318

## O=C1O[C@H](c2ccccc2)[C@H](c2ccccc2)N2[C@H]1[C@@H](C(=O)Nc1nc3ccccc3s1)[C@]1(C(=O)Nc3ccc(C#CCCO)cc31)[C@H]2c1ccc(OCCO)cc1
[1]
  composite z-score: -0.379
[2]
  composite z-score: 0.135
[3]
  composite z-score: 0.0401
[4]
  composite z-score: 1.14
[5]
  composite z-score: 1.19
[6]
  composite z-score: 0.887
[7]
  composite z-score: 0.975
[8]
  z-score: -0.0455 (inactive)
[9]
  composite z-score: 0.119
[10]
  composite z-score: 0.224

## O=C1NCC(=O)N2[C@@H]1C[C@@H](C(=O)O)[C@H]2c1cccc(OCCO)c1
[1]
  composite z-score: 3.93
[2]
  composite z-score: 2.65
[3]
  composite z-score: 1.02
[4]
  composite z-score: 0.935
[5]
  composite z-score: 1.82
[6]
  composite z-score: 2.97
[7]
  composite z-score: 1.53
[8]
  z-score: 3.17 (inactive)
[9]
  composite z-score: 3.63
[10]
  composite z-score: 3.89

## COCCOC(=O)N1C(=O)[C@@]2(c3cc(C#CC4=CCCCC4)ccc31)[C@H](C(N)=O)[C@H]1C(=O)O[C@H](c3ccccc3)[C@H](c3ccccc3)N1[C@@H]2c1ccc(OCCO)cc1
[1]
  composite z-score: -0.809
[2]
  composite z-score: 0.897
[3]
  composite z-score: -0.0009
[4]
  composite z-score: 0.806
[5]
  composite z-score: 0.254
[6]
  composite z-score: 0.514
[7]
  composite z-score: 1.19
[8]
  z-score: -0.408 (inactive)
[9]
  composite z-score: -0.335
[10]
  composite z-score: -0.237

## NCCCCCNC(=O)[C@@H]1C[C@@H]2C(=O)NCC(=O)N2[C@@H]1c1ccc(O)cc1
[1]
  composite z-score: -0.293
[2]
  composite z-score: 0.304
[3]
  composite z-score: -0.129
[4]
  composite z-score: 0.975
[5]
  composite z-score: -0.195
[6]
  composite z-score: 0.817
[7]
  composite z-score: 1.25
[8]
  z-score: 0.117 (inactive)
[9]
  composite z-score: -0.107
[10]
  composite z-score: -0.0994

## C=CCC(OC(C)=O)[C@@H]1[C@@H](N(Cc2cccc3ccccc23)C(=O)c2ccc(-c3ccccc3)cc2)c2cc(OCCCO)ccc2N1C(=O)Cc1ccc(OC)cc1 (stereo not given in full)
[1]
  composite z-score: -0.184
[2]
  composite z-score: 0.419
[3]
  composite z-score: -0.061
[4]
  composite z-score: 0.151
[5]
  composite z-score: -0.131
[6]
  composite z-score: 0.0521
[7]
  composite z-score: 0.138
[8]
  z-score: 0.61 (inactive)
[9]
  composite z-score: -0.0107
[10]
  composite z-score: -0.0618

## COCC(=C=CC[C@H](O)c1ccccc1OCCO)C[C@H](O)c1cc(Cl)cc(Cl)c1O
[1]
  composite z-score: -0.417
[2]
  composite z-score: 0.555
[3]
  composite z-score: -0.129
[4]
  composite z-score: 0.999
[5]
  composite z-score: 0.421
[6]
  composite z-score: 1.43
[7]
  composite z-score: 1.14
[8]
  z-score: -3.97 (inactive)
[9]
  composite z-score: 0.372
[10]
  composite z-score: -0.0994

## O=C1O[C@H](c2ccccc2)[C@H](c2ccccc2)N2[C@H]1[C@@H](C(=O)N1CCN(c3ncccn3)CC1)[C@]1(C(=O)Nc3ccc(C#CC4=CCCCC4)cc31)[C@H]2c1ccc(O)cc1
[1]
  composite z-score: -0.001
[2]
  composite z-score: 0.542
[3]
  composite z-score: -0.0523
[4]
  composite z-score: 0.768
[5]
  composite z-score: 1.28
[6]
  composite z-score: 1.11
[7]
  composite z-score: 1.24
[8]
  z-score: -0.63 (inactive)
[9]
  composite z-score: 0.502
[10]
  composite z-score: -0.201

## COc1ccc(C(=O)Nc2cccc(CN3C(=O)[C@]4(O[C@H](CCO)[C@@H]([Si](C)(C)c5ccc(OC)cc5)[C@@H]4C)c4ccccc43)c2)cc1
[1]
  composite z-score: -0.442
[2]
  composite z-score: 0.193
[3]
  composite z-score: -0.102
[4]
  composite z-score: 0.285
[5]
  composite z-score: 0.484
[6]
  composite z-score: 0.621
[7]
  composite z-score: 1.09
[8]
  z-score: -3.19 (inactive)
[9]
  composite z-score: 0.439
[10]
  composite z-score: -0.179

## COC(=O)[C@@]1(Cc2ccc(OC)cc2)[C@H]2c3cc(C(=O)N(C)C)n(Cc4cccc5ccccc45)c3C[C@H]2CN1C(=O)c1ccccc1
[1]
  composite z-score: -0.193
[2]
  composite z-score: 1.16
[3]
  composite z-score: 0.118
[4]
  composite z-score: 1.15
[5]
  composite z-score: 1.27
[6]
  composite z-score: 1.79
[7]
  composite z-score: 1.36
[8]
  z-score: 0.189 (inactive)
[9]
  composite z-score: 1.33
[10]
  composite z-score: 0.534
